# Experimental data from PubChem BioAssay.
# Activity calls are given as the source filed them.
# Experiments:
# [1] = binders of probe aFSTL3 on microarray, primary screen, stem cell growth factor project, biochemical, small-molecule microarray, fluorescence 635/667 (AID 1064); conditions: higher = more signal;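 also: measures binding of the biotinylated anti-FSTL3 antibody to printed compounds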
# [2] = binders from COS7 lysate, DM2A8 probe, primary screen, torsin A project, cell lysate, small-molecule microarray, fluorescence 635/667 (AID 1065); conditions: higher = more signal, COS7 lysate expressing mutant human TOR1A
# [3] = binders of probe aFGF2 on microarray, primary screen, stem cell growth factor project, biochemical, small-molecule microarray, fluorescence 635/667 (AID 1067); conditions: higher = more signal;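 also: measures binding of biotinylated aFGF2 protein to printed compounds on slides; z-score merges feature fluorescence and signal-to-noise across triplicate slides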
# [4] = binders of probe aFGF10 on microarray, primary screen, stem cell growth factor project, biochemical, small-molecule microarray, fluorescence 635/667 (AID 1071); conditions: higher = more signal;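 also: score merges 667 nm spot intensity and signal to noise from triplicate slides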
# [5] = biological target: Neurogenic locus notch homolog protein 2 (Homo sapiens) (UniProt Q04721); assay: Notch2 binders on small-molecule microarrays, primary screen, biochemical, small-molecule microarray, 635 nm fluorescence, stem cell growth factors (AID 1073); conditions: Notch2 binding, higher = more signal
# [6] = biological target: Pro-neuregulin-1, membrane-bound isoform (Homo sapiens) (UniProt Q02297); assay: NRG1 binders on small-molecule microarrays, primary screen, psychiatric disease protein project, biochemical, small-molecule microarray, fluorescence 635/667 (AID 1075); conditions: NRG1 binding, 635 nm fluorescence, higher = more signal;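 also: score combines 667 nm spot fluorescence with signal to noise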
# [7] = system: Neuregulin-1 EGF-like domain; assay: binders of neuregulin-1 EGF-like domain, primary screen, biochemical, small-molecule microarray, 635 nm fluorescence (AID 1081); conditions: small-molecule microarray binding, higher = more signal;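 also: binding of the protein to compounds printed on small-molecule microarray slides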
# [8] = FRG1 promoter luciferase signal modulators, primary screen, FRG1 inhibition for FSHD, cell-based, C2C12 myotubes, firefly/Renilla luciferase, luminescence (AID 1084); conditions: higher = more signal, called active from +8 up or from −8 down
# [9] = binders of probe aFST on microarray, primary screen, stem cell growth factor project, biochemical, small-molecule microarray, fluorescence 635/667 (AID 1086); conditions: higher = more signal;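 also: score merges 667 nm fluorescence with signal-to-noise of each printed compound spot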
# [10] = binders of probe aHhip on microarray, primary screen, stem cell growth factor project, biochemical, small-molecule microarray, fluorescence 635/667 (AID 1087); conditions: higher = more signal;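 also: score merges spot fluorescence at 667nm with spot signal to noise ratio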
# [11] = system: PRMT1 (protein arginine N-methyltransferase 1); assay: PRMT1 binders on small-molecule microarrays, primary screen, biochemical, small-molecule microarray, 635 nm fluorescence (AID 1088); conditions: small-molecule microarray binding, higher = more signal;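 also: binding of Prmt1 protein to compounds spotted on small-molecule microarray slides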
# [12] = yeast growth modulation, basal conditions, primary screen, YJM789 clinical isolate, OD600, 24 h (AID 1089);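 also: growth of clinical yeast isolate S. cerevisiae YJM 789 seeded 1000 cells per well; test concentration not given here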; conditions: S. cerevisiae YJM789 growth, higher = more signal, called active from +8 up or from −8 down
# [13] = fission yeast growth modulation, primary screen, strain 972, OD600, 24 h, no modulator (AID 1090);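 also: basal condition with compound alone and no growth modifier present; test concentration not given here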; conditions: S. pombe 972 growth, higher = more signal, called active from +8 up or from −8 down
# [14] = S. cerevisiae growth modulation with rapamycin, primary screen, strain BY4716, OD600, 96 h (AID 1091); conditions: higher = more signal, called active from +8 up or from −8 down; also: test concentration not given here
# [15] = biological target: Torsin-1A-interacting protein 2 (Homo sapiens) (UniProt Q8NFQ8); assay: LULL1 binders on small-molecule microarray, primary screen, cell lysate, human LULL1 lysate, 635/667 nm fluorescence (AID 1092); conditions: hLULL1 lysate binding, 635 nm fluorescence, higher = more signal;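 also: probe is lysate of COS7 cells overexpressing human LULL1; score merges per-feature 667 nm fluorescence with signal-to-noise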
# [16] = E. coli growth modulation, two-sided OD650, primary screen, E. coli filamentation project, strain DRC41, 24 h (AID 1093); conditions: OD650, 24 h, higher = more signal, called active from +8 up or from −8 down;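 also: MC1000 strain lacking acrAB efflux and sulA so SOS filamentation is blocked; test concentration not given here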
# [17] = small-molecule microarray binders of probe aLefty2, primary screen, biochemical, biotinylated probe, 635/667 nm fluorescence (AID 1094); conditions: higher = more signal;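 also: score merges spot fluorescence near 667 nm with spot signal-to-noise ratio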
# [18] = system: Noggin (protein binding on small-molecule microarray); assay: Noggin binders on small-molecule microarray, primary screen, biochemical, 635/667 nm fluorescence (AID 1095); conditions: 635 nm fluorescence, higher = more signal;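 also: score merges 667 nm feature fluorescence with signal to noise over triplicate slides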
# [19] = biological target: Neurogenic locus notch homolog protein 3 (Homo sapiens) (UniProt Q9UM47); assay: NOTCH3 binders on small-molecule microarray, primary screen, biochemical, 635/667 nm fluorescence (AID 1096); conditions: NOTCH3 binding, 635 nm fluorescence, higher = more signal
# [20] = small-molecule microarray binders of probe aEGFR, primary screen, biochemical, biotinylated probe, 635/667 nm fluorescence (AID 1097); conditions: higher = more signal;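 also: probe is a biotinylated anti-EGFR antibody binding compounds printed on slides; score combines fluorescence near 667 nm and signal to noise of each spot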
# Sequence of Neurogenic locus notch homolog protein 3 (Homo sapiens) (Q9UM47 whole entry, looked up): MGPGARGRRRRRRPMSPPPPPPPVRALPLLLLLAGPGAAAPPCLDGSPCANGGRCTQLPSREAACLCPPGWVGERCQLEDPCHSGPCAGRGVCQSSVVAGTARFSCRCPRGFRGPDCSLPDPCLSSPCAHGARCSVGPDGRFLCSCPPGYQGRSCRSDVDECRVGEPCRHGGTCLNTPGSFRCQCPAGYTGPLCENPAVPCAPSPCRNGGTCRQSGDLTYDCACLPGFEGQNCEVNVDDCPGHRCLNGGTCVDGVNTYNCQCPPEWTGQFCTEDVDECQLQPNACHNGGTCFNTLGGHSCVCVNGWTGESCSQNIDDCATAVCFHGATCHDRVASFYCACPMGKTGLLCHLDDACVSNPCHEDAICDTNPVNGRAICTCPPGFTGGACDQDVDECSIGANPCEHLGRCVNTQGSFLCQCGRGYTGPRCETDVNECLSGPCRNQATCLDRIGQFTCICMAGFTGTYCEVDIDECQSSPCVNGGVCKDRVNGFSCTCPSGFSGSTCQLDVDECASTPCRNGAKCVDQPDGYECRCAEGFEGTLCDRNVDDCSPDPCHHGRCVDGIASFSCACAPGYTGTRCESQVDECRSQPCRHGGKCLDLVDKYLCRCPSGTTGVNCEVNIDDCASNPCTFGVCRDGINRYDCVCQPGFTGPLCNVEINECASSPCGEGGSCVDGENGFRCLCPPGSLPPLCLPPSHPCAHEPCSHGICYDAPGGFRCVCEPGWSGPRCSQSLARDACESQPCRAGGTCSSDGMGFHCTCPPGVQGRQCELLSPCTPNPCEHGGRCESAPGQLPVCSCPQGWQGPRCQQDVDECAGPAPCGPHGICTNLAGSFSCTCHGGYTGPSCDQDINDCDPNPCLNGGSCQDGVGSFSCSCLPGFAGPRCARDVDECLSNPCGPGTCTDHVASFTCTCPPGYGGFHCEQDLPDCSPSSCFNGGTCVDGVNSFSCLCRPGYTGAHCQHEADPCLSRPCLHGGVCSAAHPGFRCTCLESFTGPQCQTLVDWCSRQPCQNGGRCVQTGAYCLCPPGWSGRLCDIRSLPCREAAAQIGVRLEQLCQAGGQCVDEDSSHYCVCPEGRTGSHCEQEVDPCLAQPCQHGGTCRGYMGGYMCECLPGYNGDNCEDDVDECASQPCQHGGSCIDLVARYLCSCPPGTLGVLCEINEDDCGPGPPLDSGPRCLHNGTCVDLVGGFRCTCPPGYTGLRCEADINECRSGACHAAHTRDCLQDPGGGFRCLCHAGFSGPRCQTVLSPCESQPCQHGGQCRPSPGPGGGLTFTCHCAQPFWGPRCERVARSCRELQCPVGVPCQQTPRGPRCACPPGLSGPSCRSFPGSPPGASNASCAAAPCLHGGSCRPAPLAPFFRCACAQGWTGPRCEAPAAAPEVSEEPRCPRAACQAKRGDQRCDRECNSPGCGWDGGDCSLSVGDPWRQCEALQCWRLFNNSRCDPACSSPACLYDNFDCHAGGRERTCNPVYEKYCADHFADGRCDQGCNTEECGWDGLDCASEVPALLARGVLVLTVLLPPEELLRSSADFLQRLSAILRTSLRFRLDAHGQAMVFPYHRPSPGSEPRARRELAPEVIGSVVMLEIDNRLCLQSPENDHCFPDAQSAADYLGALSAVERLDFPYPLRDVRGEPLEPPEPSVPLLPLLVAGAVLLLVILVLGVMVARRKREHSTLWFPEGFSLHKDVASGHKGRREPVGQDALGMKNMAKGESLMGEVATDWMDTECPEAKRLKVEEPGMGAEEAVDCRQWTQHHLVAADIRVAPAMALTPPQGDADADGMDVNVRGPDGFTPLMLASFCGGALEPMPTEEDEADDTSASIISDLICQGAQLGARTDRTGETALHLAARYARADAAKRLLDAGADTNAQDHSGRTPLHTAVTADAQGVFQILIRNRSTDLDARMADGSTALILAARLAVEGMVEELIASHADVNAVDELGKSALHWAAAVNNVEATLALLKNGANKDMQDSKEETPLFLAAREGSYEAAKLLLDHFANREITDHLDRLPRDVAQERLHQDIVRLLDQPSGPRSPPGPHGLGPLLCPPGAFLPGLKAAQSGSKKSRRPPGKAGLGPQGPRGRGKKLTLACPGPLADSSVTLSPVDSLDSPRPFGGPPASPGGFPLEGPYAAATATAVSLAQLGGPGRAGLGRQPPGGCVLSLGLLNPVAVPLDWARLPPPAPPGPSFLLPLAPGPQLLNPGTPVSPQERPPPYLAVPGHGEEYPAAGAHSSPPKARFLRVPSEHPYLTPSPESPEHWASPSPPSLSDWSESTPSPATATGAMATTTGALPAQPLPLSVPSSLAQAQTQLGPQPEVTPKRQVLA
# Sequence of Neurogenic locus notch homolog protein 2 (Homo sapiens) (Q04721 whole entry, looked up, canonical isoform): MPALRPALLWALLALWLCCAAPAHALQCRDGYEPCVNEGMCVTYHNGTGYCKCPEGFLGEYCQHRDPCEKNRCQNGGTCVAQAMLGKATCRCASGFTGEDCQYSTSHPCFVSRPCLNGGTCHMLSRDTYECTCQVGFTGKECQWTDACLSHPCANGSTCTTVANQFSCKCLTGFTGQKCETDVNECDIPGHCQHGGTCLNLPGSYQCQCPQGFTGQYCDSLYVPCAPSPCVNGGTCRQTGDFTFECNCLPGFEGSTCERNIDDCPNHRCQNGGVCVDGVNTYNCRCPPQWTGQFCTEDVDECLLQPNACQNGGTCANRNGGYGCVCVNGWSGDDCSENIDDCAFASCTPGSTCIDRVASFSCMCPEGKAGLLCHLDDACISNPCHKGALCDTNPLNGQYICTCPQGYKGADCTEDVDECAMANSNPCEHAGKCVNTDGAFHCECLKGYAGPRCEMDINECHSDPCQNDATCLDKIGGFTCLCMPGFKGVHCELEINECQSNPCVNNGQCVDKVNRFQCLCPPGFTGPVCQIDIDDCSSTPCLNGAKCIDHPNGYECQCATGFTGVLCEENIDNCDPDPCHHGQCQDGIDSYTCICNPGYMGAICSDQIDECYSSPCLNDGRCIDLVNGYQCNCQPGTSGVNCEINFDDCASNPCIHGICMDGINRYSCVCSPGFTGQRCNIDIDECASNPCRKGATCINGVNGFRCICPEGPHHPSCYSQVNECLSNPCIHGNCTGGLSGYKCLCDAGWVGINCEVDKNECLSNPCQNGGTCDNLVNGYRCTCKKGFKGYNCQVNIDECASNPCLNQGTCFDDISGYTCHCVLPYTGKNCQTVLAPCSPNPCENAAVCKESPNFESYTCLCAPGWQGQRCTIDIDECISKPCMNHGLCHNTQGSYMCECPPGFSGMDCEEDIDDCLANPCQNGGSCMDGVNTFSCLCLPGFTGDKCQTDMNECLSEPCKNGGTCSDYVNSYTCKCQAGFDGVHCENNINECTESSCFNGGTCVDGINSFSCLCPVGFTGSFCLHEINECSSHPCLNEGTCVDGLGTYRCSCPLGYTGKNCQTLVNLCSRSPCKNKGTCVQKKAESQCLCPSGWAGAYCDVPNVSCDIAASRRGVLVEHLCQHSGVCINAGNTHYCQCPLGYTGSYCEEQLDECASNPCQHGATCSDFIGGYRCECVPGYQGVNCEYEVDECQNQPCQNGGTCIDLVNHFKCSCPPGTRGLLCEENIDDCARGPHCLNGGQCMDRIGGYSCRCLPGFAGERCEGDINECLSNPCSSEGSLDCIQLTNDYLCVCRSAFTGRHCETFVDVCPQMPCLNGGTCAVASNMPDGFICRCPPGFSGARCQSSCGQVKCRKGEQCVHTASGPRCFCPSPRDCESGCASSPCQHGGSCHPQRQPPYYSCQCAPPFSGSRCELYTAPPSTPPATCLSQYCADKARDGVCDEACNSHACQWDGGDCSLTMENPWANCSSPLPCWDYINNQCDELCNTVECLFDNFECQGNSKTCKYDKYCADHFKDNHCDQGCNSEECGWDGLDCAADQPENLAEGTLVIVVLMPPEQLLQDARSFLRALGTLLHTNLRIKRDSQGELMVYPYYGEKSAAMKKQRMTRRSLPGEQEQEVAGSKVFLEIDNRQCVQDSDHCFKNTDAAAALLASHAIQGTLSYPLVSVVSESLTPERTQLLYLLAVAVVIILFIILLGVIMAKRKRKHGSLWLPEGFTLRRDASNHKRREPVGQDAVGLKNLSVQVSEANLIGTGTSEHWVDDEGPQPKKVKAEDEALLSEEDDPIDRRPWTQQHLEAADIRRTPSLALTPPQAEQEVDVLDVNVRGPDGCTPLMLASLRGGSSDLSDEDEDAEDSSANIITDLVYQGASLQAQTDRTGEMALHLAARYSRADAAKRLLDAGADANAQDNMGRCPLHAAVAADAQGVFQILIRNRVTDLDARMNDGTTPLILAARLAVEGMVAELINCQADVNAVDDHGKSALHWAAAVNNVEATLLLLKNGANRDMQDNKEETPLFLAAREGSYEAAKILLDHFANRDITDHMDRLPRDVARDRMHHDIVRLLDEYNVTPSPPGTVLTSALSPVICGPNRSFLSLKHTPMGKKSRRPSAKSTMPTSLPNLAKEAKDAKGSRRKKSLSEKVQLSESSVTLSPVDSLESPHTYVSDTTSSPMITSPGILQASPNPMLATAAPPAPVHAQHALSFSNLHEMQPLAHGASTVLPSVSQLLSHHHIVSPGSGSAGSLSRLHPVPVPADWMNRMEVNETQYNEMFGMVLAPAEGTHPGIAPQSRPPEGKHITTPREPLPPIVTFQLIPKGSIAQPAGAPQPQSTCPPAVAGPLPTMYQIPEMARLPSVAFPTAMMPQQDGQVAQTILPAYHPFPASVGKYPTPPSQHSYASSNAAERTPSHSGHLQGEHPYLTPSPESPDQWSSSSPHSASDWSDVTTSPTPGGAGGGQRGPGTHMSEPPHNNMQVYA
Structure (SMILES),composite z-score [1],composite z-score [2],composite z-score [3],composite z-score [4],composite z-score [5],composite z-score [6],composite z-score [7],z-score [8],composite z-score [9],composite z-score [10],composite z-score [11],z-score [12],z-score [13],z-score [14],composite z-score [15],z-score [16],composite z-score [17],composite z-score [18],composite z-score [19],composite z-score [20]
COc1ccc(OC[C@@H](CO)OC)cc1,-0.306,0.415,-0.0512,0.3,0.0354,-0.156,-0.0824,0.759 (inactive),0.0746,-0.0994,-0.601,-0.368 (inactive),-0.199 (inactive),-0.302 (inactive),-0.0777,0.418 (inactive),-0.185,0.802,-0.176,-0.0381
COC(=O)CC=C1c2ccccc2[C@H](OC)[C@H]1C,-0.033,-0.113,-0.0044,0.234,-0.0929,-0.395,-0.293,0.009 (inactive),0.137,-0.0296,-0.32,0.649 (inactive),0.863 (inactive),0.387 (inactive),-0.655,0.194 (inactive),-0.0732,0.189,-0.562,-0.0657
O=C1[C@H]2[C@H]3[C@H](O)[C@H](O)CC(=NOC[C@@H](O)COCc4ccco4)[C@@H]3CC[C@H]2C(=O)N1C1CCCCC1,-0.679,2.04,-0.16,-0.357,0.0224,-0.459,1.2,0.219 (inactive),-0.045,0.235,1.39,1.61 (inactive),-0.0798 (inactive),-0.133 (inactive),1.25,0.61 (inactive),-0.061,1.75,0.437,0.0583
CC(C)CON=C1C[C@@H](O)[C@@H](O)[C@@H]2[C@@H]3C(=O)N(C(C)(C)C)C(=O)[C@@H]3CC[C@@H]12,-0.7,2.77,-0.243,-0.541,-0.483,-0.517,0.694,0.0071 (inactive),-0.0117,-0.303,1.37,0.118 (inactive),-0.182 (inactive),-0.147 (inactive),-0.495,0.222 (inactive),-0.317,1.02,-0.269,-0.0638
COC(=O)[C@H](C)NC(=O)CCC1CC(OC(=O)NCc2cccc3ccccc23)CC2(CCCC(COC(=O)NCc3ccccc3)O2)O1 (stereo not given in full),-0.425,-0.261,0.026,0.329,1.39,0.853,0.78,2.13 (inactive),0.2,-0.374,1.29,-0.68 (inactive),0.507 (inactive),-0.936 (inactive),1.97,-0.351 (inactive),-0.0638,0.478,1.09,0.12
CON=C(C)CCN1CCc2nc(-c3ccccc3)c(-c3ccccc3)cc2C1,-0.262,-0.052,-0.128,-0.149,0.195,0.387,-0.961,0.953 (inactive),0.0046,-0.201,0.0214,-1.08 (inactive),-17.2 (active),-3.67 (inactive),-0.919,1.69 (inactive),-0.0699,0.107,0.556,-0.158
CCOC(=O)[C@H](Cc1ccccc1)NC(=O)CCC1CC(OC(=O)NCc2ccc3c(c2)OCO3)CC2(CCCC(COC(=O)NCCOc3ccccc3)O2)O1 (stereo not given in full),-0.288,0.474,-0.051,0.378,0.896,0.833,1.08,1.17 (inactive),0.672,-0.0994,1.48,0.0339 (inactive),0.486 (inactive),0.576 (inactive),1.31,0.196 (inactive),-0.0446,0.484,1.12,0.0436
CON=C(C)CCC(=O)OC[C@H]1O[C@H](C#Cc2ccccc2)C=C[C@@H]1Oc1ccc(C)cc1,-0.453,-0.172,-0.0563,0.33,-0.598,0.108,0.394,-0.127 (inactive),0.423,0.0854,1.06,1.42 (inactive),-14.2 (active),1.52 (inactive),0.756,0.149 (inactive),-0.143,0.351,0.326,-0.0363
C[C@@H](c1ccccc1)N1C(=O)[C@H]2[C@H]3[C@H](O)[C@H](O)CC(=NNC(=O)OCc4ccccc4)[C@@H]3CC[C@H]2C1=O,-0.909,2.62,-0.203,-0.261,-0.155,-0.536,1.22,-0.491 (inactive),0.0473,0.161,1.57,-0.291 (inactive),0.452 (inactive),5.24 (inactive),0.0265,0.482 (inactive),-0.19,1.89,-0.11,-0.508
COc1ccc(COC(=O)NN=C2C[C@@H](O)[C@@H](O)[C@@H]3[C@@H]4C(=O)N(C(C)(C)C)C(=O)[C@@H]4CC[C@@H]23)cc1,-0.31,1.1,-0.0243,0.568,1.14,0.173,0.644,1.24 (inactive),0.413,-0.204,1.16,-1.26 (inactive),-0.573 (inactive),-0.731 (inactive),0.515,1.09 (inactive),-0.005,0.0364,1.02,-0.03
